Assay results: the supplement of paper PMC11634586
Values without a mark were called inactive.

system: NCI-H1688; experiment: inhibition of cell viability relative to untreated control (fraction); higher = stronger growth inhibition, active = 0.5 or more; conditions: 30 µM; 24 h
Outline: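 Viability of NCI-H1688 small cell lung cancer cells was assessed with Cell Counting Kit-8 by absorbance at 450 nm, in triplicate, after a 24 h exposure to a natural compound library (TargetMol) at 30 µM at 37°C and 5% CO2. The cells had been seeded at 3 × 10^3 cells/well in 96-well plates 24 h before treatment. Inhibition of cell viability is reported as a fraction, derived from viability normalised against untreated cells.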

In order of rising “inhibition of cell viability” value:
1. COc1ccc2c(C)cc(=O)oc2c1 [7-Methoxy-4-methylcoumarin]  -0.298
2. Cc1cc(O)c2c(c1)C(=O)c1cccc(O)c1C2=O [Chrysophanic Acid]  -0.28
3. CC(=O)OC/C=C(C)/C=C/C=C(C)/C=C/C1=C(C)CCCC1(C)C [Retinyl acetate]  -0.265
4. COc1cc(CO)ccc1O [Vanillyl Alcohol]  -0.235
5. OC[C@@H](O)[C@@H](O)[C@H](O)[C@@H](O)CO [D-Sorbitol]  -0.224
6. COC(=O)c1ccc(O)c(OC)c1 [Methyl Vanillate]  -0.221
7. CC(=O)[C@H]1CC[C@H]2[C@@H]3CCC4=CC(=O)CC[C@]4(C)[C@H]3CC[C@]12C [Progesterone]  -0.156
8. C/C=C/c1ccc(OC)cc1 [Trans-Anethole]  -0.146
9. OC[C@H]1O[C@H](OCC2O[C@@H](O)[C@H](O)[C@@H](O)[C@@H]2O)[C@H](O)[C@@H](O)[C@H]1O (some centres not stated) [Melibiose]  -0.13
10. CC[C@@H]1C(=O)OC[C@@H]1Cc1cncn1C [Pilocarpine nitrate]  -0.128
11. O=C(O)[C@H]1O[C@@H](Oc2cc3oc(-c4ccccc4)cc(=O)c3c(O)c2O)[C@H](O)[C@@H](O)[C@@H]1O [Baicalin]  -0.127
12. CC1(C)[C@@H](O)CC[C@]2(C)[C@H]3C(=O)C=C4[C@@H]5C[C@@](C)(C(=O)O)CC[C@]5(C)CC[C@@]4(C)[C@]3(C)CC[C@@H]12 [Enoxolone]  -0.0418
13. O=C(O)/C=C/c1ccccc1 [Cinnamic acid]  -0.0303
14. COc1ccc([C@@H]2OC[C@H]3[C@@H]2CO[C@@H]3c2ccc(O[C@@H]3O[C@H](CO)[C@@H](O)[C@H](O)[C@H]3O)c(OC)c2)cc1OC [Forsythin]  -0.0217
15. O=C1c2c(O)cccc2C([C@@H]2O[C@H](CO)[C@@H](O)[C@H](O)[C@H]2O)c2cc(CO)cc(O)c21 (some centres not stated) [Aloin]  -0.014
16. COc1cc(-c2oc3cc(O)cc(O)c3c(=O)c2O)ccc1O [Isorhamnetin]  -0.0139
17. OC[C@H]1O[C@@H](OCCc2ccc(O)cc2)[C@H](O)[C@@H](O)[C@@H]1O [Salidroside]  -0.0108
18. CC(=O)N[C@H]1[C@H]([C@H](O)[C@H](O)CO)OC(O)(C(=O)O)C[C@@H]1O (some centres not stated) [N-Acetylneuraminic acid]  -0.0072
19. COc1cc(OC)c2ccc(=O)oc2c1 [Citropten]  -0.00623
20. CC(C)=CCC/C(C)=C/CC/C(C)=C/CC/C(C)=C/CC1=C(C)C(=O)c2ccccc2C1=O [Menatetrenone]  -0.0024
21. c1coc(CNc2ncnc3[nH]cnc23)c1 [Kinetin]  0.00365
22. CC1=C(/C=C/C(C)=C/C=C/C(C)=C/C(=O)O)C(C)(C)CCC1 [Tretinoin]  0.00396
23. COc1ccc(C2CC(=O)c3c(O)cc(OC4OC(COC5OC(C)C(O)C(O)C5O)C(O)C(O)C4O)cc3O2)cc1OC (configuration not stated) [Methyl hesperidin]  0.00735
24. O=C(O)c1cc(O)c2c(c1)[C@H]([C@H]1c3cc(C(=O)O)cc(O)c3C(=O)c3c(O[C@@H]4O[C@H](CO)[C@@H](O)[C@H](O)[C@H]4O)cccc31)c1cccc(O[C@@H]3O[C@H](CO)[C@@H](O)[C@H](O)[C@H]3O)c1C2=O [Sennoside A]  0.0197
25. OC[C@@H](O)[C@@H](O[C@H]1O[C@H](CO)[C@@H](O)[C@H](O)[C@H]1O)[C@H](O)[C@@H](O)CO [Maltitol]  0.0233
26. CC(=O)c1ccc(O)c(C(=O)O)c1 [5-Acetylsalicylic acid]  0.0598
27. COC(=O)C1=CO[C@@H](O[C@@H]2O[C@H](CO)[C@@H](O)[C@H](O)[C@H]2O)[C@@H]2[C@@H](C)[C@@H](O)C[C@H]12 [Loganin]  0.0696
28. NC(=O)c1cccnc1 [Nicotinamide]  0.0846
29. CNC[C@H](O)c1ccc(O)c(O)c1 [Epinephrine bitartrate]  0.0849
30. Cn1cnc2c1c(=O)[nH]c(=O)n2C [Theobromine]  0.0986
31. C[C@H](CC[C@@H](O[C@@H]1O[C@H](CO[C@@H]2O[C@H](CO)[C@@H](O)[C@H](O)[C@H]2O)[C@@H](O)[C@H](O)[C@H]1O[C@@H]1O[C@H](CO)[C@@H](O)[C@H](O)[C@H]1O)C(C)(C)O)[C@H]1CC[C@@]2(C)[C@@H]3CC=C4[C@@H](CC[C@H](O[C@@H]5O[C@H](CO[C@@H]6O[C@H](CO)[C@@H](O)[C@H](O)[C@H]6O)[C@@H](O)[C@H](O)[C@H]5O)C4(C)C)[C@]3(C)[C@H](O)C[C@]12C [Mogroside V]  0.121
32. COC(=O)C1=CO[C@@H](O)[C@@H]2C(CO)=CC[C@H]12 [Genipin]  0.135
33. COc1c2occc2c(OC)c2c(=O)cc(C)oc12 [Khellin]  0.168
34. COc1ccc(-c2cc(=O)c3c(O)c(OC)c(O[C@@H]4O[C@H](CO[C@@H]5O[C@@H](C)[C@H](O)[C@@H](O)[C@H]5O)[C@@H](O)[C@H](O)[C@H]4O)cc3o2)cc1 [Pectolinarin]  0.194
35. COc1ccc(-c2cc(=O)c3c(OC)c(OC)c(OC)c(OC)c3o2)cc1 [Tangeretin]  0.299
36. O=c1cc(-c2ccc(O)cc2)oc2cc(O)cc(O)c12 [Apigenin]  0.487

With C[C@H]1[C@H](C)CC[C@]2(C(=O)O)CC[C@]3(C)C(=CC[C@@H]4[C@@]5(C)CC[C@H](O)C(C)(C)[C@@H]5CC[C@]43C)[C@H]12 [Ursolic acid] the “inhibition of cell viability” value was 1.01 (active).
